According to PubChem BioAssay (EPA / NIEHS):
The source made the active and inactive calls. Rule for the calls: active = hit-call score of the fitted dose curve at least 0.9, where 1 is the maximum; inactive = score below 0.9.

How the values were obtained:
[1] = ATG_GLI_CIS: Attagene CIS-FACTORIAL HepG2 Assay for human Zinc Finger Protein GLI1 (AID 2282945); conditions: HepG2, Attagene cis-factorial reporter mRNA, GLI element; actives raise or lower the signal
How it was run: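 HepG2 cells transiently transfected with cis-promoter multiplexed reporter units report endogenous transcription factor activity. After 24 h chemical exposure, reporter mRNA was quantified by RT-PCR, 6-FAM labelling, HpaI digestion and capillary electrophoresis, with bidirectional fitting against DMSO.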

[2] = molecular target: Bile acid receptor (Homo sapiens) (UniProt Q96RI1); assay: ATG_IR1_CIS: Attagene CIS-FACTORIAL HepG2 Assay for human Nuclear Receptor Subfamily 1 Group H Member 4 (NR1H4), IR1 submotif (AID 2282946); conditions: IR1 reporter transcription, actives raise or lower the signal
Bile acid receptor (Homo sapiens), sequence (Q96RI1 whole entry, looked up): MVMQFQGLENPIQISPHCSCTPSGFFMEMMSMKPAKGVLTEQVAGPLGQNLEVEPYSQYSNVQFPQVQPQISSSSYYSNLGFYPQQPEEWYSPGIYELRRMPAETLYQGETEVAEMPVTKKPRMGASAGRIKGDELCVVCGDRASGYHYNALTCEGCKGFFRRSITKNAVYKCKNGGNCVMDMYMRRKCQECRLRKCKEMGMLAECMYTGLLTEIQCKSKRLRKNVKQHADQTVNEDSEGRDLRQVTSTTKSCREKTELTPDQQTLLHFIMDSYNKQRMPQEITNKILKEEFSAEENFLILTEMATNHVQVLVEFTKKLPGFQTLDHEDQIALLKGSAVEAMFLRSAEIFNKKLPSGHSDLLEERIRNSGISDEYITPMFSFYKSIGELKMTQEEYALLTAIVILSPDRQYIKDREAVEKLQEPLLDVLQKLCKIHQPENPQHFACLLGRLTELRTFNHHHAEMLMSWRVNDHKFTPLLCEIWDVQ
How it was run: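 Transient MRTU transfection, HepG2; 24 h dosing; RNA → RT-PCR → 6-FAM primer extension → HpaI digest → capillary electrophoresis fluorescence. Gain/loss of signal fitted relative to DMSO.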

[3] = ATG_GRE_CIS: Attagene CIS-FACTORIAL HepG2 Assay for human Glucocorticoid Response Elements (GRE) (AID 2282947); conditions: HepG2 GRE cis-reporter, Attagene multiplex mRNA; actives raise or lower the signal
How it was run: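 HepG2 cells transiently transfected with multiple cis-promoter reporter units measure endogenous TF activity; 24 h compound exposure. Reporter mRNA quantified by RT-PCR, FAM labelling, HpaI digestion and capillary electrophoresis; bidirectional fit vs DMSO baseline.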

[4] = ATG_ISRE_CIS: Attagene CIS-FACTORIAL HepG2 Assay for human Interferon Regulatory Factor 1 (IRF1) binding to an Interferon-Stimulated Response Element (ISRE) (AID 2282948); conditions: HepG2 ISRE cis-reporter (Attagene), mRNA transcription readout; actives raise or lower the signal
How it was run: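 Transfected HepG2 (multiple reporter transcription units, cis elements) dosed 24 h. RNA → oligo(dT) RT → PCR → 6-FAM primer extension → HpaI → CE. DMSO = negative control/baseline.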

[5] = ATG_M_32_CIS: Attagene CIS-FACTORIAL HepG2 Assay for M32 Transcription Factor (Internal Marker) (AID 2282949); conditions: HepG2 Attagene cis-factorial M32 reporter, mRNA; actives raise or lower the signal;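 note: background control marker of the multiplexed CIS panel rather than a real target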
How it was run: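 Following 24 h chemical exposure of HepG2 cells transiently expressing cis-promoter reporter constructs, reporter transcript levels were determined by RT-PCR with fluorescent labelling and capillary electrophoresis, then fitted bidirectionally against DMSO.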

[6] = ATG_M_06_CIS: Attagene CIS-FACTORIAL HepG2 Assay for M06 Transcription Factor (Internal Marker) (AID 2282950); conditions: HepG2 Attagene CIS-FACTORIAL M06 internal marker reporter; actives raise or lower the signal
How it was run: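 Measured 24 h post-dosing in transiently transfected HepG2 cells, this internal-marker endpoint reports reporter mRNA via RT-PCR with fluorescent primer extension and capillary electrophoresis. DMSO served as negative control and baseline for bidirectional fitting.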

[7] = molecular target: Hypoxia-inducible factor 1-alpha (Homo sapiens) (UniProt Q16665); assay: ATG_HIF1a_CIS: Attagene CIS-FACTORIAL HepG2 Assay for human Hypoxia Inducible Factor 1 (HIF1A) (AID 2282951); conditions: HepG2 Attagene cis-factorial HIF1a reporter transcription; actives raise or lower the signal
Hypoxia-inducible factor 1-alpha (Homo sapiens), sequence (Q16665 whole entry, looked up): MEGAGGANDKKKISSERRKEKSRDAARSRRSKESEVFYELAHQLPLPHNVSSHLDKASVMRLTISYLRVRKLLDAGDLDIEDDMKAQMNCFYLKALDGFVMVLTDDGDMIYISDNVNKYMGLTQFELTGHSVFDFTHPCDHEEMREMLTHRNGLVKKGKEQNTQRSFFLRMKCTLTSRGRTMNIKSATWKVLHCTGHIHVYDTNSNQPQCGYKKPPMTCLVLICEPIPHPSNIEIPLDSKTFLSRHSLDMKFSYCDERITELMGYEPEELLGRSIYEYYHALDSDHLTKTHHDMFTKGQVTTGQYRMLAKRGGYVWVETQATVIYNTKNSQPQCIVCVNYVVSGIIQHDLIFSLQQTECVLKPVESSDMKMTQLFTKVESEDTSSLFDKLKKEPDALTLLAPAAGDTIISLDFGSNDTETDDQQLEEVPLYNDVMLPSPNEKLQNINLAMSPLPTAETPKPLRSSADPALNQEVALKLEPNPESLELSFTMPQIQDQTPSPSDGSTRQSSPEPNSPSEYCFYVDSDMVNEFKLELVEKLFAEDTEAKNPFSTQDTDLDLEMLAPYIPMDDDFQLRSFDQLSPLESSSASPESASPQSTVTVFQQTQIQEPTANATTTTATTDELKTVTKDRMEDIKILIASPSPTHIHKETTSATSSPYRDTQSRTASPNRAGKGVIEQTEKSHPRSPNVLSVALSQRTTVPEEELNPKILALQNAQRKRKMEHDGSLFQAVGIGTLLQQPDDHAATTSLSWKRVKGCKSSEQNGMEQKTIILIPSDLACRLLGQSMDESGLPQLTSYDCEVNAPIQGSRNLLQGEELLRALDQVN
How it was run: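 RT-PCR/capillary electrophoresis fluorescence readout of reporter transcripts from endogenous-TF-driven cis elements in transfected HepG2 cells, 24 h exposure; activity fitted in both directions against DMSO controls.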

[8] = molecular target: Hepatocyte nuclear factor 6 (Homo sapiens) (UniProt Q9UBC0); assay: ATG_HNF6_CIS: Attagene CIS-FACTORIAL HepG2 Assay for human Hepatocyte Nuclear Factor 6 (HNF6) (AID 2282952); conditions: HepG2 Attagene cis-factorial HNF6 reporter transcription; actives raise or lower the signal
Hepatocyte nuclear factor 6 (Homo sapiens), sequence (Q9UBC0 whole entry, looked up): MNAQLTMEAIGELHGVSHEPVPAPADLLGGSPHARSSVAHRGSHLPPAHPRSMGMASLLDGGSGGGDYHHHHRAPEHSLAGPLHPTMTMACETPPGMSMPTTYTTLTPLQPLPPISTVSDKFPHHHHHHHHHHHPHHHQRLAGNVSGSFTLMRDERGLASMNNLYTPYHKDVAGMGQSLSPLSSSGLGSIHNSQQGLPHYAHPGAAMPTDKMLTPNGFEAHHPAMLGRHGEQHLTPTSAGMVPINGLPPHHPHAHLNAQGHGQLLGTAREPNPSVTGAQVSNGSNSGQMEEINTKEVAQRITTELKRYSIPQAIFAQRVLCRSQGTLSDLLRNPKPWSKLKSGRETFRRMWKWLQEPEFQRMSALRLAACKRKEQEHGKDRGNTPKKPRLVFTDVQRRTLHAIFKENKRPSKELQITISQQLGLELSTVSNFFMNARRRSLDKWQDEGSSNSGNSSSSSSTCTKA
How it was run: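 Multiplexed mRNA reporter assay in transfected HepG2; 24 h dosing; RT-PCR plus capillary electrophoresis fluorescence; DMSO-referenced bidirectional curve fitting.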

[9] = molecular target: Heat shock factor protein 1 (Homo sapiens) (UniProt Q00613); assay: ATG_HSE_CIS: Attagene CIS-FACTORIAL HepG2 Assay for human Heat Shock Transcription Factor 1 (HSE) (AID 2282953); conditions: HepG2 HSE cis-reporter, Attagene RNA transcription; actives raise or lower the signal
Heat shock factor protein 1 (Homo sapiens), sequence (Q00613 whole entry, looked up): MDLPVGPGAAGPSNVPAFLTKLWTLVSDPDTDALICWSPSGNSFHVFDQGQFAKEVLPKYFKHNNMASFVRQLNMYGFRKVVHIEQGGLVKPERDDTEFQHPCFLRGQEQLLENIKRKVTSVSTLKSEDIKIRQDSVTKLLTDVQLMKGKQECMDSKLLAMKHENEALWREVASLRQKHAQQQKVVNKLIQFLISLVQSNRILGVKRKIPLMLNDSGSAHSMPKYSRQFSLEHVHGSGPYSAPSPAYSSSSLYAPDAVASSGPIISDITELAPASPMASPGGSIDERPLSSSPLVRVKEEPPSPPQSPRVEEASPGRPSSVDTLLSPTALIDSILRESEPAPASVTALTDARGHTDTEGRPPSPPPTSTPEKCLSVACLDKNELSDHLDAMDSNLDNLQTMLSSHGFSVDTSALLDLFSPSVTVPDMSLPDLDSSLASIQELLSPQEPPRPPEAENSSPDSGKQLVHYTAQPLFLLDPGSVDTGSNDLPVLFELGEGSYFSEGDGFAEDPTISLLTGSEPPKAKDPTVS
How it was run: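 Reporter mRNA induction in HepG2 is measured 24 h after dosing, using transiently transfected multiplexed cis-regulated reporter units. Signal comes from capillary electrophoresis of labelled RT-PCR products, with DMSO as negative control.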

[10] = ATG_MRE_CIS: Attagene CIS-FACTORIAL HepG2 Assay for human Metal Responsive Element (MRE) (AID 2282954); conditions: HepG2 MRE cis-reporter transcription, Attagene multiplex; actives raise or lower the signal
How it was run: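 HepG2 cells transiently transfected with multiple cis-element reporter units measure endogenous MTF1-driven transcription. After 24 h compound exposure, reporter mRNA is quantified by RT-PCR with 6-FAM labelling, HpaI digestion and capillary electrophoresis; bidirectional fits versus DMSO.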

[11] = ATG_PBREM_CIS: Attagene CIS-FACTORIAL HepG2 Assay for human Phenobarbital-responsive Enhancer Module (PBREM) (AID 2282955); conditions: HepG2 PBREM cis-reporter, Attagene multiplexed transcription; actives raise or lower the signal
How it was run: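 Reporter mRNA read by RT-PCR, 6-FAM primer extension, HpaI digestion and capillary electrophoresis. Transfected HepG2 cells, 24 h compound exposure. Gain or loss of signal fitted bidirectionally relative to DMSO baseline.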

[12] = ATG_PXRE_CIS: Attagene CIS-FACTORIAL HepG2 Assay for human Pregnane X Receptor Element (PXRE) (AID 2282957); conditions: HepG2 Attagene CIS-FACTORIAL PXRE reporter, mRNA; actives raise or lower the signal
How it was run: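 Cells: HepG2, transiently transfected reporter units under cis promoter control. Exposure: 24 h. Detection: reporter mRNA via RT-PCR/CE fluorescence; bidirectional fitting, DMSO-referenced.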

[13] = ATG_PPRE_CIS: Attagene CIS-FACTORIAL HepG2 Assay for human Peroxisome Proliferator-activated Response Element (PPRE) (AID 2282958); conditions: HepG2 PPRE cis-element reporter, Attagene transcription factor profiling; actives raise or lower the signal
How it was run: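 Read-out: fluorescent reporter mRNA fragments resolved by capillary electrophoresis after RT-PCR. HepG2 cells carried transiently transfected PPRE-driven cis reporter constructs and were dosed for 24 h; gain or loss of signal fitted relative to DMSO.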

[14] = ATG_RORE_CIS: Attagene CIS-FACTORIAL HepG2 Assay for human RAR-related Orphan Receptor Element (RORE) (AID 2282959); conditions: HepG2 Attagene cis-factorial RORE reporter, mRNA; actives raise or lower the signal
How it was run: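 Readout: fluorescent reporter mRNA by RT-PCR plus capillary electrophoresis, 24 h after dosing transfected HepG2 cells. Endogenous transcription factor activity on a cis promoter element is measured. Gain or loss of signal fitted against DMSO.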

[15] = ATG_Sox_CIS: Attagene CIS-FACTORIAL HepG2 Assay for human SRY-box transcription factor (SOX) (AID 2282960); conditions: HepG2 Attagene cis-factorial SOX reporter, mRNA; actives raise or lower the signal
How it was run: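 Read-out: fluorescent RT-PCR products of SOX1-linked reporter transcripts resolved by capillary electrophoresis, fitted bidirectionally against DMSO. Transiently transfected HepG2 cells, 24 h after chemical exposure, endogenous transcription factor activity.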

[16] = molecular target: Transcription factor Sp1 (Homo sapiens) (UniProt P08047); assay: ATG_Sp1_CIS: Attagene CIS-FACTORIAL HepG2 Assay for human Specificity Protein 1 (Sp1) (AID 2282961); conditions: HepG2 Sp1 cis-reporter transcription, actives raise or lower the signal
Transcription factor Sp1 (Homo sapiens), sequence (P08047 whole entry, looked up): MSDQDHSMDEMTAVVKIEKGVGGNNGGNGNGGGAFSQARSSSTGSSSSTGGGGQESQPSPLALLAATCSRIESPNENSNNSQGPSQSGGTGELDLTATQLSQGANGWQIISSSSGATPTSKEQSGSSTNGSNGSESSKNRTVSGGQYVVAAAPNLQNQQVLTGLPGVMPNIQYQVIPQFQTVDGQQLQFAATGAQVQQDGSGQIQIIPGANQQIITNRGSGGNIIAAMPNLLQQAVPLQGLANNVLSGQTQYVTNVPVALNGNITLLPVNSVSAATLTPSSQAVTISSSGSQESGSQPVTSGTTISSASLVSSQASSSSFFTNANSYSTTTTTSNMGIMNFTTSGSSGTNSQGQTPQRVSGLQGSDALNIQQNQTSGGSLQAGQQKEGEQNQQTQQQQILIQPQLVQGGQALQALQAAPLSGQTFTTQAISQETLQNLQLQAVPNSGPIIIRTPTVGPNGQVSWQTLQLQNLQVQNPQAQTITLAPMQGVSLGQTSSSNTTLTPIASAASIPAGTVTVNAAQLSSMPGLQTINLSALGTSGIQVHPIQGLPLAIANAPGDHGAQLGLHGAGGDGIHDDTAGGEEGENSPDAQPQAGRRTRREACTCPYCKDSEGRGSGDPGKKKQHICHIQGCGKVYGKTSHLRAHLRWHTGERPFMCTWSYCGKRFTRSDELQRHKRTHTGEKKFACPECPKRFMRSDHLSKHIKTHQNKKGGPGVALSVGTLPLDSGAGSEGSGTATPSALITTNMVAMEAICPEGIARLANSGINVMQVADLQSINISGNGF
How it was run: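 Read-out: fluorescence of 6-FAM-labeled, HpaI-digested RT-PCR products separated by capillary electrophoresis. HepG2 cells carried transfected cis-element reporter units and were exposed to chemicals for 24 h; gain or loss of signal fitted relative to DMSO.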

[17] = ATG_SREBP_CIS: Attagene CIS-FACTORIAL HepG2 Assay for human Sterol Regulatory Element Binding (SREBP) (AID 2282962); conditions: HepG2 Attagene cis-factorial SREBP reporter, mRNA; actives raise or lower the signal
How it was run: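 Transfected HepG2 (cis-regulated reporter library, endogenous TFs) → compound 24 h → total RNA → oligo(dT) RT → reporter-specific PCR → FAM primer extension, HpaI cut → CE fluorescence. Fit bidirectional vs DMSO.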

[18] = molecular target: Signal transducer and activator of transcription 3 (Homo sapiens) (UniProt P40763); assay: ATG_STAT3_CIS: Attagene CIS-FACTORIAL HepG2 Assay for human Signal Transducer and Activator of Transcription 3 (STAT3) (AID 2282963); conditions: HepG2, Attagene cis-factorial STAT3 reporter transcription; actives raise or lower the signal
Signal transducer and activator of transcription 3 (Homo sapiens), sequence (P40763 whole entry, looked up): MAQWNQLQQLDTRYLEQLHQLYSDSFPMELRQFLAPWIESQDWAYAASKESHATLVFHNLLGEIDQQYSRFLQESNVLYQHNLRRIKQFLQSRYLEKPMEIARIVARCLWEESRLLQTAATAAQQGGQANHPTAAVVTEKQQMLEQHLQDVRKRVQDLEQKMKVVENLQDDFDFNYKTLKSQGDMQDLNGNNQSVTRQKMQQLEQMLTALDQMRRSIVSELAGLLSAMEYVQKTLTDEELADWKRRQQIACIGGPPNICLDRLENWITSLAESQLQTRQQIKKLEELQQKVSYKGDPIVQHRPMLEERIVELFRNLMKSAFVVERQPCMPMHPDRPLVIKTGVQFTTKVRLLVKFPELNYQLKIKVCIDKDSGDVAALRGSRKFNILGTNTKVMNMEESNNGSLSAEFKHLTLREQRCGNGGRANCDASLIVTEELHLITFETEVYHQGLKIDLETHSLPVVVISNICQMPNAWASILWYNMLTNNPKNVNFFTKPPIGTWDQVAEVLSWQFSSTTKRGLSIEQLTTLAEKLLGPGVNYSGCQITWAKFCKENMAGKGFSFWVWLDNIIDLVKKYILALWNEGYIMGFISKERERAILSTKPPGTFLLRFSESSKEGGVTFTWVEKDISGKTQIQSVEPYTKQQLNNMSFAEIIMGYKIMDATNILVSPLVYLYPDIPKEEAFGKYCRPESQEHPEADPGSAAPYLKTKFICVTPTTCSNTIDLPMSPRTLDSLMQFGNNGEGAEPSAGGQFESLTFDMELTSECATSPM
How it was run: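 HepG2 cells transiently transfected with cis-element-driven multiple reporter transcription units; after 24 h chemical exposure, reporter mRNA measured by RT-PCR, 6-FAM primer-extension labelling, HpaI digestion and capillary electrophoresis. Bidirectional fitting versus DMSO baseline.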

[19] = ATG_TA_CIS: Attagene CIS-FACTORIAL HepG2 Assay for human TA Basal Promoter (AID 2282964); conditions: HepG2 Attagene CIS-factorial TA basal promoter reporter; actives raise or lower the signal
How it was run: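 Cis-factorial format in HepG2: reporters report endogenous factors, not chimeric Gal4 fusions. After 24 h treatment, reporter transcripts were measured by RT-PCR-capillary electrophoresis fluorescence, analysed bidirectionally versus DMSO.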

[20] = molecular target: Paired box protein Pax-6 (Homo sapiens) (UniProt P26367); assay: ATG_Pax6_CIS: Attagene CIS-FACTORIAL HepG2 Assay for human Paired Box 6 (PAX6) (AID 2282956); conditions: HepG2 CIS-FACTORIAL PAX6 reporter transcription, RNA readout; actives raise or lower the signal
Paired box protein Pax-6 (Homo sapiens), sequence (P26367 whole entry, looked up): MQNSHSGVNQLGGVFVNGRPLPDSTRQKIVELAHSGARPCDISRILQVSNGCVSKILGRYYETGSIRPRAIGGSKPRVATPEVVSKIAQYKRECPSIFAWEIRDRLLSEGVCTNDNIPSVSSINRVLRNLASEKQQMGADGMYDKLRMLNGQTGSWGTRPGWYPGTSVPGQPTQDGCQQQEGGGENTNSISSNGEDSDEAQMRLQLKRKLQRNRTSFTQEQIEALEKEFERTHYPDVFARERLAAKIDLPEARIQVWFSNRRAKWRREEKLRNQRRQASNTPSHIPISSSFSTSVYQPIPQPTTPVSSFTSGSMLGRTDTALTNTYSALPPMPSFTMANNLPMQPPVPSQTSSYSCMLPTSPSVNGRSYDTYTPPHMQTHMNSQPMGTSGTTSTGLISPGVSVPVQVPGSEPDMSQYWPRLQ
How it was run: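 Transient MRTU transfection of HepG2 → compound exposure 24 h → TriZol RNA, oligo(dT) RT → PCR, 6-FAM primer extension, HpaI cut → capillary electrophoresis; activity fitted both directions against DMSO.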

Measured: AC50

COCCC(=O)OC
not listed: [20]
inactive: all other assays above

O=S(=O)(Cl)C(F)(F)C(F)(F)C(F)(F)C(F)(F)C(F)(F)C(F)(F)C(F)(F)C(F)(F)F
active: [12] 28.3 µM | [13] 36.6 µM
not listed: [20]
inactive: all other assays above

C=CCOC(=O)CC(C)C
not listed: [7] | [19] | [20]
inactive: all other assays above

CCCC(=O)OCC(COC(=O)CCC)OC(=O)CCC
active: [4] 53 µM | [12] 0.0935 µM
not listed: [20]
inactive: all other assays above

OCCCc1cccnc1
not listed: [20]
inactive: all other assays above

OCCCCl
not listed: [7]
inactive: all other assays above

O=S(=O)(O)c1ccc(Cl)cc1
not listed: [10] | [19]
inactive: all other assays above

Cc1ccc([N+](=O)[O-])c(C)c1
not listed: [7]
inactive: all other assays above

CN(N=O)C(=O)N[C@@H]1[C@@H](O)[C@H](O)[C@@H](CO)O[C@@H]1O
not listed: [7] | [19]
inactive: all other assays above

CC(C)CC=C(C=O)c1ccccc1
active: [12] 0.956 µM
not listed: [7]
inactive: all other assays above

CCC(=O)OC(C)c1ccccc1 (stereo not given)
active: [12] 26.5 µM
not listed: [10]
inactive: all other assays above

O=C(O)C(F)(F)OC(F)(F)C(F)(F)OC(F)(F)C(F)(F)OC(F)(F)F
active: [9] 104 µM | [13] 36.4 µM
not listed: [10]
inactive: all other assays above

CCCCCCCCCCCCC[N+](C)(C)Cc1ccccc1
not listed: [7] | [19]
inactive: all other assays above

O=S(=O)(O)CCC(F)(F)C(F)(F)C(F)(F)C(F)(F)C(F)(F)C(F)(F)C(F)(F)C(F)(F)F
active: [2] 39.9 µM
not listed: [10]
inactive: all other assays above

OCC(F)(F)C(F)(F)C(F)(F)C(F)(F)C(F)(F)C(F)(F)C(F)(F)C(F)(F)CO
active: [12] 16.6 µM
not listed: [10]
inactive: all other assays above
